Data as given in PubChem BioAssay AID1030 (National Center for Advancing Translational Sciences (NCATS), 2008).
In all, about 220,000 compounds went through this assay and about 16,000 (7.3%) were called active. Inconclusive results (about 25%) are left out. This is one part of a sample in which actives are shown more often than they occur. Calls come from the whole dose curve; as a rule, active = well fitted inhibition curve with a large enough effect (not every such curve was filed as active); inconclusive = small, poorly fitted or top-dose-only effect, or another doubt; inactive = no such curve, though single readings can be large or run the other way.

The compounds below were run against Aldehyde dehydrogenase 1A1 (Homo sapiens) (UniProt P00352) (assay: qHTS Assay for Inhibitors of Aldehyde Dehydrogenase 1 (ALDH1A1)). Conditions: Purified ALDH1A1, NADH fluorescence, propionaldehyde substrate; series mostly up to 75.3 µM; activity, negative = inhibition: at the top concentration.
Potency is the fitted concentration of half-maximal effect.
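Throughout, for activity, negative = inhibition: plate controls were no enzyme wells and a reference inhibitor.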

Chain of Aldehyde dehydrogenase 1A1 (Homo sapiens) (P00352 whole entry, looked up): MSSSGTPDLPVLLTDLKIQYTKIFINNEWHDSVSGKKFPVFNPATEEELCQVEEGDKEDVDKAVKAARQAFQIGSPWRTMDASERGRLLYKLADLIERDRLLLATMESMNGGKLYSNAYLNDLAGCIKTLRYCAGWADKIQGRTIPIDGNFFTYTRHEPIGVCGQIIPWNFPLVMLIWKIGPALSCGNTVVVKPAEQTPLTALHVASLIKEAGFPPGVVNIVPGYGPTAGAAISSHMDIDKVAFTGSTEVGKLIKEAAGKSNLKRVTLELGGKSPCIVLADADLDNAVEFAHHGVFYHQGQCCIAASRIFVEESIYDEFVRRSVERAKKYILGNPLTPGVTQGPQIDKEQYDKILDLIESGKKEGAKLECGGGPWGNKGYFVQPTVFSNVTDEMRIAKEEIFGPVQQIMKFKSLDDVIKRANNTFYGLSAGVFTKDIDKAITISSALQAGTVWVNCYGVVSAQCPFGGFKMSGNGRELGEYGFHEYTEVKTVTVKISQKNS

Compound | activity, negative = inhibition | Potency
CC(C)C(=O)Nc1oc(-c2ccccc2)cc1C#N | 0.0535% (inactive) | 
O=S(=O)(c1ccccc1)c1nc(-c2ccccc2F)oc1NCc1cccnc1 | -11.8% (inactive) | 
O=C(CCC1CCCN(Cc2ccc(O)c(Cl)c2)C1)NCc1ccccc1F (centres undefined) | -7.56% (inactive) | 
COCCCNC(=O)c1c(F)c(F)c(F)c(F)c1F | 9.81% (inactive) | 
CN(C)c1ccc(C(=S)N2CCN(C(=S)Nc3ccc(Cl)cc3)CC2)cc1 | 5.85% (inactive) | 
CN(C)C(=O)N1CCNCC1 | 12.2% (inactive) | 
Cc1ccc(N2C(=O)C3CC3C2=O)cc1 (centres undefined) | 2.4% (inactive) | 
Cc1cc(C)n(-c2nc(SCC(=O)N3CCCC3)c3c4c(sc3n2)CCCC4)n1 |  | 14.1 µM (active)
COc1ccc(CCc2nnc(CCC(=O)NCc3cnn(-c4ccccc4C)c3)o2)cc1 | -13.3% (inactive) | 
c1ccc2sc(SCCSc3nc4ccccc4s3)nc2c1 | 3.19% [at 13.5 µM] (inactive) | 
Cc1cccc2cc(CN(Cc3nnnn3Cc3ccccc3)C3CCCC3)c(=O)[nH]c12 |  | 15.8 µM (active)
CC1CC(NC(=O)/C(C#N)=C/c2ccc[nH]2)CC(C)(C)C1 (centres undefined) | 8.63% (inactive) | 
CCCOc1ccc(C(=O)NCCc2ccccc2)cc1 | -1.06% (inactive) | 
O=c1[nH]c(N2CCN(Cc3ccc4c(c3)OCO4)CC2)nc2c1CCCC2 | -5.99% (inactive) | 
O=c1c(Cl)c(NC2CC2)cnn1-c1ccccc1 | 3.08% (inactive) | 
CCCCc1ccc(S(N)(=O)=O)cc1 | -5.42% (inactive) | 
COc1ccccc1N1CCN(C(=O)C(=O)N/N=C/c2ccccc2F)CC1 | -4.88% (inactive) | 
O=[N+]([O-])/C(N=Nc1ccccc1)=N\Nc1ccccc1 |  | 14.1 µM (active)
CCOC(=O)c1cc(C)nc(S(C)(=O)=O)c1C#N | 1.72% (inactive) | 
O=C(CCn1ccc([N+](=O)[O-])n1)Nc1nccs1 | 1.26% (inactive) | 
Cn1nccc1NC(=O)CC(CC(=O)O)c1ccccc1 (centres undefined) | 5.23% (inactive) | 
CCNC(=O)CC1C(=O)N(c2ccc(F)cc2)C(=O)N1CCc1sccc1C (centres undefined) | 0.541% (inactive) | 
Cc1ccccc1-n1nnnc1SCCCC(=O)c1ccc(F)cc1 |  | 0.0794 µM (active)
Cc1nn(Cc2ccc(Cl)cc2)c(Cl)c1/C=N/NC(=O)CNc1ccccc1F | 21.3% (inactive) | 
CC1(C)CC(=O)C(C2=NC(C)(C)Cc3ccccc32)=C(O)C1 | 8.55% (inactive) | 
C=CCn1c(SCc2csc(C)n2)nc2scc(-c3ccc(C)o3)c2c1=O |  | 22.4 µM (active)
CC(CC(=O)N1CCN(c2ccccc2)CC1)c1ccccc1 (centres undefined) | 13.1% (inactive) | 

Compound | activity, negative = inhibition | Potency
CCCn1c(SCC(=O)Nc2c(C)cccc2C)nnc1C(C)C | 8.79% (inactive) | 
CCOC(=O)CNc1nc(Cl)nc(Nc2ccccc2)n1 | 2.86% (inactive) | 
CCCCC(O)(CCCC)C(=O)NN(C(=O)CCl)c1ccccc1 |  | 3.98 µM (active)
NC(=O)C1CCN(C2OC(=O)c3ccccc32)CC1 (centres undefined) | -5.84% (inactive) | 
Cc1cc(-c2ccc(/C=N/n3cnnc3)o2)c([N+](=O)[O-])cc1C |  | 10 µM (active)
CSc1nc2ccccc2c(=O)n1Cc1ccc(F)cc1 | 8.56% (inactive) | 
Cc1ccc(COc2ccc(C(=O)NN)cc2)cc1 |  | 1 µM (active)
CSc1ccccc1NC(=O)CN(C)CC(=O)Nc1ccc(Cl)cc1[N+](=O)[O-] | -2.42% (inactive) | 
CCCCC(=O)NNC(=S)NC(=O)C(c1ccccc1)c1ccccc1 | 0.816% (inactive) | 
Clc1ccc(-c2cc(-c3ccccn3)on2)c(Cl)c1 | 17% (inactive) | 
CCOC(=O)c1sc2nc(SC)nc(-c3ccccc3)c2c1N | -4.78% (inactive) | 
CCSc1ccccc1C(=O)Nc1ccc2c(c1)OCO2 | -6.99% (inactive) | 
O=C(COc1ccc(Cl)cc1[N+](=O)[O-])N1CCCCC1 | -2.25% (inactive) | 
CCC1(C(=O)c2ccccc2)C(c2cccc([N+](=O)[O-])c2)C1(C(=O)OC)C(=O)OC (centres undefined) | 16% (inactive) | 
Cc1ccccc1CN1C[C@@H]2C[C@@H](c3cn(C)nc3-c3ccccc3)N3CCC[C@@]23C1=O |  | 1.58 µM (active)
COc1cccc(NC(=O)c2nn(C34CC5CC(CC(C5)C3)C4)cc2[N+](=O)[O-])c1 |  | 0.224 µM (active)
CCSc1ncnc2c(C#N)c3n(c12)CCCCC3 |  | 12.6 µM (active)
CC[C@H](C)[C@@H](NC(=O)O[C@@H]1C(=O)c2cc(OC)ccc2O[C@H]1c1cccc(OC)c1)C(=O)OC | 0.104% (inactive) | 
CCn1c(COc2c(C)cccc2C)nnc1SCc1nc2ccccc2c(=O)[nH]1 | 1.86% (inactive) | 
O=C(O)C(c1ccccc1)C1(O)CCCCC1 (centres undefined) | 9.96% (inactive) | 
COc1ccc(-c2nc(SCC(=O)N3CCOCC3)n[nH]2)cc1 | 12.9% (inactive) | 
CCOC(=O)c1cnc2[nH]c3ccccc3n2c1=O | -6.72% (inactive) | 
O=C(Nc1cccc(C(=O)N2CCCC2)c1)c1ccccc1 | 5.92% (inactive) | 
COc1ccc(CNC(=O)CCn2cccc2)cc1 | -2.66% (inactive) | 
Nc1ccc(Oc2ccc(Cl)cc2)cc1 | -10.1% (inactive) | 
Cc1csc(NC(=O)CSc2ccc(-c3ccc(F)cc3)nn2)n1 | 8.44% (inactive) | 
CCOC(=O)C1CCCN(C(=O)COc2ccc(N(C)S(=O)(=O)c3ccc(C)cc3)cc2)C1 (centres undefined) | -3.05% (inactive) | 
